Source: PubChem (Pan Lab, Icahn School of Medicine at Mount Sinai)
Only a selection was taken, and hits are over-represented in it overall.
ROC1-CUL1 inh: human ROC1-CUL1 E3 ligase inhibition; in vitro K48 di-Ub FRET, acceptor:donor ratio, 45 min; inhibition, % at 10 µM; 0.6% of 140,000 active; in the data active = inhibition above about 25%
Target sequence (P62877 whole entry, looked up): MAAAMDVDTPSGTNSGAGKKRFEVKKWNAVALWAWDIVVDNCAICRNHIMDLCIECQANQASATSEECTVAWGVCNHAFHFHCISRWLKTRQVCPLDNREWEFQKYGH
Target sequence (Q13616 whole entry, looked up): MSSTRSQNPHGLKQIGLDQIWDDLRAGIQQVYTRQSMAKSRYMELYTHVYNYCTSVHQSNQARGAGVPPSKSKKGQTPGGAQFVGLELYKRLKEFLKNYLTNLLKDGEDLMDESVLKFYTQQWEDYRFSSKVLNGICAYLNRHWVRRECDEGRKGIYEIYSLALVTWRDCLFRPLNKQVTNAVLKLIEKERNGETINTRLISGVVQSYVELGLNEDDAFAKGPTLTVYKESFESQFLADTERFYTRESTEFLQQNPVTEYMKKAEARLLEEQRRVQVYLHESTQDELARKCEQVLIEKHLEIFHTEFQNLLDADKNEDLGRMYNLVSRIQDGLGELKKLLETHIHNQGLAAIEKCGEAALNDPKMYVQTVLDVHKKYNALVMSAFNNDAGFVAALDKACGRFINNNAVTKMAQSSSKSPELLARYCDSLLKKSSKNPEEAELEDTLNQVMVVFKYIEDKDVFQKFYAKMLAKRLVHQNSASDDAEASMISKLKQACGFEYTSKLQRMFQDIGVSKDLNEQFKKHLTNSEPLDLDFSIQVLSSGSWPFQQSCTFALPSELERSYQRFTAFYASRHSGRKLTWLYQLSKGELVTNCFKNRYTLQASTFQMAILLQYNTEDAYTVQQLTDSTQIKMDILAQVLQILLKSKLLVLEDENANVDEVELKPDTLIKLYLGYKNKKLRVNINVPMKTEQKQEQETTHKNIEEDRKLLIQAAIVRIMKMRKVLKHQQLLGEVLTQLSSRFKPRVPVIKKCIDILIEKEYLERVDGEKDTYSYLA
The depositor's hits bear a star.

What do the screens show for `N#Cc1ccc(-c2ccc(/C=C3\SC(=Nc4ccccc4)N(Cc4ccco4)C3=O)o2)cc1`?
ROC1-CUL1 inh: 53*

How did Cc1sc(NC(=O)/C=C/c2ccco2)c(C(N)=O)c1C do in these assays?
ROC1-CUL1 inh: 6

What do the screens show for `N#C/C(=C\c1ccc2c(c1)OCO2)C(=O)NC1CC1`?
ROC1-CUL1 inh: 2

Results for CCCOC(=O)c1cccc(-c2ccc(/C=C3\C(=O)N(c4ccc(S(N)(=O)=O)cc4)N=C3C(F)(F)F)o2)c1 ?
ROC1-CUL1 inh: 5

How did O=C(O)c1cc(-c2ccc(CC3=NC(=O)N(Cc4ccccc4)C3=O)o2)ccc1Cl do in these assays?
ROC1-CUL1 inh: 58*

How did COc1ccc(C=C2C(=O)c3ccccc3C2=O)cc1O do in these assays?
ROC1-CUL1 inh: -2

Results for CNC(=O)C1CC(O)CN1C(=O)Oc1ccccc1 (centres undefined) ?
ROC1-CUL1 inh: 3

Results for O=C(O)/C=C/c1cc(Br)ccc1OCc1cccc(F)c1 ?
ROC1-CUL1 inh: 3

Results for COc1ccc(OC2CCN(C(C)=O)CC2)c(C(=O)NCCc2cscn2)c1 ?
ROC1-CUL1 inh: 3

Results for CC12CCC(C(=O)Nc3ccc(Br)cn3)(C(=O)C1=O)C2(C)C (centres undefined) ?
ROC1-CUL1 inh: 4

Results for O=[N+]([O-])c1cc(S(=O)(=O)Oc2cccc3cccnc23)ccc1Cl ?
ROC1-CUL1 inh: 8

How did CN(Cc1cnccn1)c1nc2nonc2nc1N1CCCCCC1 do in these assays?
ROC1-CUL1 inh: 4

Results for COCCOc1ccc(C(=O)Nc2ccc(Cl)cc2Cl)cc1 ?
ROC1-CUL1 inh: 1

What do the screens show for `CN1C(=O)C(O)(CC(=O)c2ccc(Cl)s2)c2ccccc21` (centres undefined)?
ROC1-CUL1 inh: 1

How did Cc1[nH]n(-c2ccccc2)c(=O)c1/C=N/NC(=O)Cc1ccc(Br)cc1 do in these assays?
ROC1-CUL1 inh: 0

What do the screens show for `CC(Sc1nc(-c2ccccc2)c(-c2ccccc2)[nH]1)C(=O)O` (centres undefined)?
ROC1-CUL1 inh: -3

What do the screens show for `COc1cc(C(=O)NC(=S)Nc2nc(-c3ccc(Cl)cc3)cs2)cc(OC)c1OC`?
ROC1-CUL1 inh: -10

How did O=C1NN(c2cccc(Cl)c2)C(=O)/C1=C/c1ccccc1O do in these assays?
ROC1-CUL1 inh: -1

Results for CCOc1cc(/C=C2\C(=O)NN(c3ccc(C)c(Cl)c3)C2=O)c(Br)c(Br)c1O ?
ROC1-CUL1 inh: 100*

What do the screens show for `CCOC(=O)c1ccc(-c2ccc(/C=C3/C(=N)N4N=C(c5ccc(C)cc5)SC4=NC3=O)o2)cc1`?
ROC1-CUL1 inh: 2

How did Oc1ccc(-c2cnc3ccccc3n2)cc1O do in these assays?
ROC1-CUL1 inh: 84*

Results for COC(=O)c1ccc(N=C(N)NC#N)cc1O ?
ROC1-CUL1 inh: -3

Results for Cc1cccc(CS(=O)(=O)NCCc2ccccc2)c1 ?
ROC1-CUL1 inh: 7

What do the screens show for `C=CCOc1ccc(Br)cc1/C=C1/SC(=O)NC1=O`?
ROC1-CUL1 inh: -11

What do the screens show for `CN(C)CCn1ccc(-c2cccc(-c3cc(N(C)C)ncn3)c2)n1`?
ROC1-CUL1 inh: 7

What do the screens show for `COc1ccc2nc(Cl)c(-c3nnc4c(Cl)nc5ccccc5n34)cc2c1`?
ROC1-CUL1 inh: -9

How did COc1ccc(C2C3=C(CCCC3=O)N=C3CCCC(=O)C32)cc1 (centres undefined) do in these assays?
ROC1-CUL1 inh: -1

How did CCc1ccccc1NC(=O)C1CCN(C2NS(=O)(=O)C(c3ccc(C)c(C)c3)C2C)CC1 (centres undefined) do in these assays?
ROC1-CUL1 inh: -3

Results for O=S1(=O)CC(c2ccccc2)C1 ?
ROC1-CUL1 inh: -2

What do the screens show for `Cn1cccc1/C=C/c1cc(Br)c(/C=C/c2cccn2C)cc1Br`?
ROC1-CUL1 inh: 95*

How did CCOc1ccc(OCC(=O)Nc2cc(Cl)ccc2OC)cc1 do in these assays?
ROC1-CUL1 inh: -6

What do the screens show for `CC(C)c1ccc(/C=C2\SC(=O)N(Cc3ccc(F)cc3)C2=O)cc1`?
ROC1-CUL1 inh: 5

How did O=C1OC2(CCCCC2)OC(=O)C1=Cc1ccc(Nc2ccc(F)cc2)o1 do in these assays?
ROC1-CUL1 inh: 4

What do the screens show for `O=C1C2=C/C(=C\N3CCCCC3)C(=O)N2c2ccccc21`?
ROC1-CUL1 inh: 75*

How did Nc1nc2cc(N)c(N)cc2s1 do in these assays?
ROC1-CUL1 inh: 93*

Results for Cc1ccc(CSc2nnc(-c3ccc(N)cc3)n2C)cc1 ?
ROC1-CUL1 inh: 1

Results for O=C(NNC(=O)c1cc2cc(Br)ccc2oc1=O)c1ccncc1 ?
ROC1-CUL1 inh: 5

How did CC1C(=NC(=O)CSc2nnc(Cc3ccccc3)o2)C(=O)N(c2ccccc2)N1C (centres undefined) do in these assays?
ROC1-CUL1 inh: -1

Results for Nc1nc(N)c2c(F)cccc2n1 ?
ROC1-CUL1 inh: 13

Results for CCCC(=O)N(c1ccc2oc(C)c(C(C)=O)c2c1)S(=O)(=O)c1cc(C)ccc1C ?
ROC1-CUL1 inh: -7

Results for CCCCNC(=O)N1CCN(Cc2ccccc2)CC1 ?
ROC1-CUL1 inh: 10

How did Cc1ccc(N2NC(=O)/C(=C/c3ccc(-c4ccc(S(=O)(=O)Nc5nccs5)cc4)o3)C2=O)cc1C do in these assays?
ROC1-CUL1 inh: 85*

Results for CC1(C)OC(C)(C)C(C=Nc2ccc3ccccc3c2)C1=O (centres undefined) ?
ROC1-CUL1 inh: 3

Results for CCCCOC(=O)C1C(C)=NC(=O)NC1c1ccc(OC)c(OC)c1 (centres undefined) ?
ROC1-CUL1 inh: -3

Results for CCN1C(=O)S/C(=C/c2ccc(-c3cccc(C(=O)O)c3C)o2)C1=O ?
ROC1-CUL1 inh: 10

What do the screens show for `C=CCN1C(=O)/C(=C/c2ccc(-c3ccc(C(=O)O)cc3)o2)SC1=S`?
ROC1-CUL1 inh: 5

Results for COc1cccc(C(=O)NN2CCN(C)CC2)c1 ?
ROC1-CUL1 inh: -3

What do the screens show for `CCN1CCN(CC(=O)NC2CC(C)(C)Cc3c2cnn3-c2ccc(OC)cc2)CC1` (centres undefined)?
ROC1-CUL1 inh: -1

How did CCOc1ccc(-c2[nH]nc3c2C2(C(=O)N(CC(=O)OC)c4ccccc42)C(C#N)C(=N)O3)cc1 (centres undefined) do in these assays?
ROC1-CUL1 inh: 2

What do the screens show for `Cc1ccc(NC(=S)NC(NC(=O)c2cccc(Br)c2)C(Cl)(Cl)Cl)cc1C` (centres undefined)?
ROC1-CUL1 inh: 1

Results for CC1CCN(S(=O)(=O)c2ccc(NC(=O)C3CCC3)cc2)CC1 ?
ROC1-CUL1 inh: -2

What do the screens show for `CCOC(=O)c1c(-c2ccc(F)cc2)csc1NC(=O)CSc1nc2ccccc2c(=O)n1-c1ccccc1`?
ROC1-CUL1 inh: 4

Results for CCOc1ccc(N=C2S/C(=C\c3cc(Cl)c(OCC(=O)O)c(OC)c3)C(=O)N2CC)cc1 ?
ROC1-CUL1 inh: 94*

Results for CC(C)(C)c1ccc(S(=O)(=O)Nc2cc(SCC(=O)O)c(O)c3ccccc23)cc1 ?
ROC1-CUL1 inh: 92*

Results for CC(=O)c1c(C)nc2sc3c(-n4nc(C)cc4C)nc(C)nc3c2c1-c1ccc(Cl)cc1 ?
ROC1-CUL1 inh: -10

What do the screens show for `CCOC(=O)c1nn(-c2ccccc2)c(=O)c2c(N)scc12`?
ROC1-CUL1 inh: -5

How did CCOc1cc(/C=C2/C(=O)NN(c3ccc(I)cc3)C2=O)cc(Br)c1OC(C)=O do in these assays?
ROC1-CUL1 inh: 66*

Results for CCOC(=O)C1(C/C=C/c2ccccc2)CCCN(C(=O)c2cc(C)n(C)n2)C1 (centres undefined) ?
ROC1-CUL1 inh: -7

How did Cc1ccccc1Oc1ncccc1CNC(=O)C1CCCN(C(N)=O)C1 (centres undefined) do in these assays?
ROC1-CUL1 inh: -1

Results for CC1(C)CC(=O)c2cc(-c3ccc(Br)cc3)n(CC(=O)O)c2C1 ?
ROC1-CUL1 inh: 5
